Test [1] is described as follows: qHTS assay to identify small molecule agonists of the sonic hedgehog signaling (Shh) pathway - cell viability counter screen (AID 1259366). Also: nearly all actives have a fitted effect of over 50% in size. The procedure, abridged: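 In quantitative high-throughput format, 3T3 Gli1-Luc cells were exposed to compounds for 24hr and multiplexed for viability using CellTiter-Fluor, incubated 1hr at 37C before the fluorescence read.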
For orientation: In qHTS, concentration-response curves come from the screen itself.

Test [2] in a line: qHTS assay to identify small molecule antagonists of the sonic hedgehog signaling (Shh) pathway - cell viability counter screen (AID 1259367). Also: nearly all actives have a fitted effect of over 55% in size. Put shortly: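 After a 4 hr settling period, 3T3 Gli1-Luc cells were treated with DMSO-dissolved chemicals and conditioned medium, kept 24 hr at 37C in 5% CO2, and assayed for viability by CellTiter-Fluor fluorescence following 1 hr reagent incubation.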

Test [3] in a line: qHTS assay to identify small molecule agonists of the sonic hedgehog signaling (Shh) pathway (AID 1259368; calls by dose curve;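 also: NIH/3T3-derived 3T3Gli1-Luc cells carrying a stable Gli1-driven firefly luciferase reporter; series mostly up to about 92 µM; nearly all actives have a fitted effect of over 15% in size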). Put shortly: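 Luminescent signal was taken as a measure of Gli1-controlled luciferase expression in stably transfected NIH/3T3-derived cells that had been treated for 24 hr with compounds delivered in DMSO.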
A short description of test [4]: qHTS assay to identify small molecule antagonists of the sonic hedgehog signaling (Shh) pathway (AID 1259369; calls by dose curve; also: nearly all actives have a fitted effect of over 45% in size). The procedure, abridged: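 Screening used 3T3Gli1-Luc cells at 2,000 per well, compounds delivered in DMSO, and conditioned medium as agonist stimulus; plates incubated 24hr at 37 C and 5% CO2 before a 30min luciferase step.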
Test [5] deals with Estrogen receptor beta (Homo sapiens) (UniProt Q92731). The experiment in a line: qHTS assay to identify small molecule agonists of the estrogen receptor beta (ER-beta) signaling pathway (AID 1259377; active = well fitted activation curve with a large enough effect in the signal ratio in the repeat runs, not every such curve was filed as active; the % refers to the signal ratio). Put shortly: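 Reporter cells (HEK293T, ER-beta-UAS-bla) receive compounds or DMSO after a 6 hr pre-incubation. They then incubate 16 hr at 37C/5% CO2, and fluorescence from LiveBLAzer B/G substrate is measured after 2 hours at room temperature.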

Test [6] has the same target. The experiment in a line: qHTS assay to identify small molecule antagonists of the estrogen receptor beta (ER-beta) signaling pathway (AID 1259378; active = well fitted inhibition curve with a large enough effect in the signal ratio in the repeat runs, not every such curve was filed as active; the % refers to the signal ratio). The procedure, abridged:
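ER-beta-UAS-bla HEK293T (GripTite) cells in 2% charcoal-stripped FBS medium were preincubated 6 hr at 37C, dosed with compound, then stimulated with 1 nM E2 (final) for 16 hr; beta-lactamase reporter read by B/G FRET fluorescence after 2 hr substrate loading.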

Test [7] is described as follows: qHTS assay to identify small molecule antagonists of the estrogen receptor beta (ER-beta) signaling pathway - cell viability counter screen (AID 1259382). Also: series mostly up to about 92 µM; nearly all actives have a fitted effect of over 55% in size. Put shortly: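 Tox21 10K library tested in qHTS format on ER-beta-bla HEK293T cells stimulated with 1nM E2; 16 hr treatment at 37C. Same-well CellTiter-Glo luminescence served as the cell viability measure.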
Test [8] addresses Estrogen receptor (Homo sapiens) (UniProt P03372). The experiment in a line: qHTS assay to identify small molecule agonists of the estrogen receptor alpha (ER-alpha) signaling pathway in the presence of an antagonist (AID 1259383; calls by dose curve; also: top concentration of the series differs between compounds; nearly all actives have a fitted effect of over 15% in size). The procedure, abridged: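 In VM7Luc4E2 cells, 4,000 per well, compounds at 15 concentrations were co-incubated 22hr at 37C with 10.0nM final ICI-182,780. Luminescence from the stably transfected 4×ERE-luciferase reporter was recorded 30min after ONE-Glo addition.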

The nature of test [9]: qHTS assay to identify small molecule agonists or antagonists of the thyroid stimulating hormone receptor (TSHR) signaling pathway - wild type cell line counter screen (AID 1259384; calls by dose curve). Put shortly: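 Wild-type HEK293 cells were plated 18 h at 37 C/5% CO2, pin-dosed with compound plus Ro20-1724 medium, held 30 min at room temperature, then given cAMP-d2 and anti-cAMP-cryptate; fluorescence was read after 1 h. Fifteen concentrations, triplicate.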

The target in test [10] is Thyrotropin receptor (Homo sapiens) (UniProt P16473). The experiment in a line: qHTS assay to identify small molecule antagonists of the thyroid stimulating hormone receptor (TSHR) signaling pathway (AID 1259385; calls by dose curve; also: nearly all actives have a fitted effect of over 20% in size). The procedure, abridged: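 TSHR-HEK293 cells were plated and held 18 h at 37C/5% CO2, then given compound plus Ro20-1724 and stimulated with TSH at 1.5 ng/mL final. After 30 min at room temperature, cAMP was detected with cAMP-d2/anti-cAMP-cryptate (1 h) by fluorescence.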

Test [11] is described as follows: qHTS assay to identify small molecule agonists of the estrogen receptor alpha (ER-alpha) signaling pathway in the presence of an antagonist - cell viability counter screen (AID 1259386).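 Also: series mostly up to about 92 µM; cells exposed to compounds for 22 h at 37 °C before the viability read; nearly all actives have a fitted effect of over 30% in size.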 The procedure, abridged: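 Fluorescent CellTiter-Fluor viability signal from VM7Luc4E2 cells, with the reagent added during the final hour of a 22hr compound exposure at 37C in the presence of 10.0nM ICI-182,780.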

Test [12] in a line: qHTS assay to identify small molecule antagonists of the progesterone receptor (PR) signaling pathway - cell viability counter screen (AID 1346798). Also: series mostly up to about 92 µM; nearly all actives have a fitted effect of over 50% in size. The procedure, abridged: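 In the same plates used for the beta-lactamase readout, cell viability of compound- and R5020-treated PR-UAS-bla HEK293T cells (16 hr, 37C) was assessed by CellTiter-Glo luminescence.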
A short description of test [13]: qHTS assay to identify small molecule agonists of the progesterone receptor (PR) signaling pathway - cell viability counter screen (AID 1346799; calls by dose curve; also: nearly all actives have a fitted effect of over 45% in size; also: potency is read from the fitted curve at half-maximal effect). The procedure, abridged: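 Multiplexed viability read: CellTiter-Glo luminescence, 30 min RT, following LiveBLAzer FRET measurement on PR-UAS-bla HEK293T cells exposed to compounds 16 hr.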
Test [14] can be described thus: qHTS assay to identify small molecule agonists of the androgen receptor (AR) signaling pathway in the presence of an antagonist - cell viability counter screen (AID 1259379).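 Also: MDA-kb2 human breast cancer cells carrying an MMTV luciferase reporter; series mostly up to about 92 µM; nearly all actives have a fitted effect of over 25% in size.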 Put shortly:
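In MDA-kb2 cells (human breast carcinoma, MMTV-luciferase), compounds at 15 concentrations plus 3.0uM nilutamide; 16 hr, 37C, 0% CO2; CellTiter-Fluor fluorescence read for viability.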

Test [15] deals with Progesterone receptor (Homo sapiens) (UniProt P06401). The experiment in a line: qHTS assay to identify small molecule antagonists of the progesterone receptor (PR) signaling pathway (AID 1346795; active = well fitted inhibition curve with a large enough effect in the signal ratio in the repeat runs, not every such curve was filed as active; the % refers to the signal ratio). Put shortly:
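Stimulus R5020 at 1 nM final; cells HEK293T PR-UAS-bla; medium with 2% charcoal-stripped FBS; compound exposure 16 hr at 37C, 5% CO2; detection by FRET beta-lactamase substrate, 2 hr, room temperature.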

Test [16] can be described thus: qHTS assay to identify small molecule antagonists of the TGF-beta/Smad signaling pathway - cell viability counter screen (AID 1346824). Also: nearly all actives have a fitted effect of over 50% in size. Put shortly:
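SBE-bla HEK 293T cells were plated overnight at 37 C, then given compounds in DMSO plus TGF-beta1 (added as 0.25 ng/mL solution) for 5 hr. After the bla read, CellTiter-Glo was added to the same wells and luminescence read after 30 min at room temperature.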

The nature of test [17]: qHTS assay to identify small molecule agonists of the TGF-beta/Smad signaling pathway - cell viability counter screen (AID 1346829). Also: top concentration of the series differs between compounds; nearly all actives have a fitted effect of over 45% in size. The procedure, abridged:
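Same-well cytotoxicity: CellTiter-Glo added after the 2 hr room-temperature beta-lactamase substrate step, luminescence measured 30 min later; cells had 5 hr of compound at 37 C.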

A short description of test [18]: qHTS assay to identify small molecule agonists of the estrogen receptor beta (ER-beta) signaling pathway - cell viability counter screen (AID 1259380). Also: nearly all actives have a fitted effect of over 30% in size. The procedure, abridged: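 Viability of ER-beta-UAS-bla HEK293T cells was determined by CellTiter-Glo luminescence following 16 hr treatment with test compounds at 37C.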
Test [19] deals with Progesterone receptor (Homo sapiens) (UniProt P06401). The experiment in a line: qHTS assay to identify small molecule agonists of the progesterone receptor (PR) signaling pathway (AID 1346784; calls by dose curve; also: nearly all actives have a fitted effect of over 30% in size). The procedure, abridged: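 Reporter assay, GripTite PR-UAS-bla HEK 293T cells: 16 hr exposure to DMSO-dissolved compounds at 37C, 5% CO2, in steroid-depleted (2% charcoal-stripped FBS) medium; beta-lactamase measured by FRET fluorescence.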

Values without a mark were called inactive. Results filed as inconclusive are left out. The source made the active and inactive calls. Unless noted, calls follow the shape of the dose curve; as a rule, active = well fitted curve in the direction sought with a large enough effect in the repeat runs; inconclusive = weak or mixed curves; inactive = no such curve, though single readings can be large; an effect the other way counts as inactive or inconclusive.

Drawing on PubChem BioAssay (Tox21), this text covers outcome and Potency for eight molecules.

Chain of Estrogen receptor (Homo sapiens) (P03372 whole entry, looked up): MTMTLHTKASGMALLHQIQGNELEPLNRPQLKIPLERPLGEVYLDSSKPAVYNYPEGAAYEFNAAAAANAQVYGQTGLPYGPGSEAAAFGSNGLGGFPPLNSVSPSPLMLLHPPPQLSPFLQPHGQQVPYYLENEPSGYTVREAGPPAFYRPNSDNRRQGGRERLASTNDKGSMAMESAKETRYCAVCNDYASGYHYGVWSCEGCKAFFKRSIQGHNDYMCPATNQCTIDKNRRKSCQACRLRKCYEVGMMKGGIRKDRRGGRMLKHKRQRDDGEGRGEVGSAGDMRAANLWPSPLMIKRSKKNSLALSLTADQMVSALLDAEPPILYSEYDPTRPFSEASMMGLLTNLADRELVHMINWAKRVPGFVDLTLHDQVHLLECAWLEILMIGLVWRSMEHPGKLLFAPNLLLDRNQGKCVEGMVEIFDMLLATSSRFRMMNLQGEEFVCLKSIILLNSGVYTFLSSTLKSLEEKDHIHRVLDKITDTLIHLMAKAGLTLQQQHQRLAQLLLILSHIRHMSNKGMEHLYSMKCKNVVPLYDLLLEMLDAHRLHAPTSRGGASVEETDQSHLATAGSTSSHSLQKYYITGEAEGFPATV
Chain of Progesterone receptor (Homo sapiens) (P06401 whole entry, looked up): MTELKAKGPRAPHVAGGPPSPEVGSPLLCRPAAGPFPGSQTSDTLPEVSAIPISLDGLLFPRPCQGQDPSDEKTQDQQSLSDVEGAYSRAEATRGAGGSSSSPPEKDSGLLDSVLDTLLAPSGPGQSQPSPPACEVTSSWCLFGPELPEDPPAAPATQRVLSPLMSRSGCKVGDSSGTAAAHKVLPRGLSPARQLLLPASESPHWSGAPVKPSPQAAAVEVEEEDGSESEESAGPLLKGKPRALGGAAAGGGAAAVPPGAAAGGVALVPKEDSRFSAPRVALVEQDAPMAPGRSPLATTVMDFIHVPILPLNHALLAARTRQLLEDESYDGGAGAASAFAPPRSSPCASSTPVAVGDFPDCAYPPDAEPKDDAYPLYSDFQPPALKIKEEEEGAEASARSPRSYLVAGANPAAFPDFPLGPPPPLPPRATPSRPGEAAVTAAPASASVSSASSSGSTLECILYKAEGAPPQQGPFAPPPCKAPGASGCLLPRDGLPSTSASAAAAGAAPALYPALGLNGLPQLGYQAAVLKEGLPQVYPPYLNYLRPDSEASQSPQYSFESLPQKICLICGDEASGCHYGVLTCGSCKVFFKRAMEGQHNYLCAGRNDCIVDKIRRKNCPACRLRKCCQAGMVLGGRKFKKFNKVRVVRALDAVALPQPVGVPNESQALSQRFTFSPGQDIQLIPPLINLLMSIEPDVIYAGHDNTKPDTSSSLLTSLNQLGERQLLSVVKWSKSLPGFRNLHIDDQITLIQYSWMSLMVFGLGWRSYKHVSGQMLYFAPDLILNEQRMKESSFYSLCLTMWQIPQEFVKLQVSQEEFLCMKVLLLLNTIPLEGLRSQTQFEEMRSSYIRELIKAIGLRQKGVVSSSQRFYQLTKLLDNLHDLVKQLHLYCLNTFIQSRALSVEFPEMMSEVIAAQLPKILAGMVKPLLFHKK
Chain of Thyrotropin receptor (Homo sapiens) (P16473 whole entry, looked up): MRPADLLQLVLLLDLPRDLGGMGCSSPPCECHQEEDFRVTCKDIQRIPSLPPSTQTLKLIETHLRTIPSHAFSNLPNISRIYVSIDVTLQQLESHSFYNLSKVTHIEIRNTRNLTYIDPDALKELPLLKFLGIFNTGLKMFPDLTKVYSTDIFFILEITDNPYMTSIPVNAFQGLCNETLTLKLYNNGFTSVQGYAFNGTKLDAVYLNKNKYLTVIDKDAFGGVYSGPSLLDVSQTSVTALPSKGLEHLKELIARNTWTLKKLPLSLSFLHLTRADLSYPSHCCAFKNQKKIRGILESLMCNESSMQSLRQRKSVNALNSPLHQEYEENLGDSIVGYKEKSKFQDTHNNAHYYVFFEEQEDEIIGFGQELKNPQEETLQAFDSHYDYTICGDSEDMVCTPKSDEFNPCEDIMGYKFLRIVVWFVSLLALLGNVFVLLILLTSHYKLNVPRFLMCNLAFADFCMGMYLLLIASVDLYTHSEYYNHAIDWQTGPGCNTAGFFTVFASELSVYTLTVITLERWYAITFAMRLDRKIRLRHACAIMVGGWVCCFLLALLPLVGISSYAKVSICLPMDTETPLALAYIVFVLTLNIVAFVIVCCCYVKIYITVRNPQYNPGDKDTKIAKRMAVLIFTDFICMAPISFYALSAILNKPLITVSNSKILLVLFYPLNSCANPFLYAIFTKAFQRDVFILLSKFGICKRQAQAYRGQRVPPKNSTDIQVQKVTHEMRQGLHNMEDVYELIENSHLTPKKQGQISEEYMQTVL
Chain of Estrogen receptor beta (Homo sapiens) (Q92731 whole entry, looked up): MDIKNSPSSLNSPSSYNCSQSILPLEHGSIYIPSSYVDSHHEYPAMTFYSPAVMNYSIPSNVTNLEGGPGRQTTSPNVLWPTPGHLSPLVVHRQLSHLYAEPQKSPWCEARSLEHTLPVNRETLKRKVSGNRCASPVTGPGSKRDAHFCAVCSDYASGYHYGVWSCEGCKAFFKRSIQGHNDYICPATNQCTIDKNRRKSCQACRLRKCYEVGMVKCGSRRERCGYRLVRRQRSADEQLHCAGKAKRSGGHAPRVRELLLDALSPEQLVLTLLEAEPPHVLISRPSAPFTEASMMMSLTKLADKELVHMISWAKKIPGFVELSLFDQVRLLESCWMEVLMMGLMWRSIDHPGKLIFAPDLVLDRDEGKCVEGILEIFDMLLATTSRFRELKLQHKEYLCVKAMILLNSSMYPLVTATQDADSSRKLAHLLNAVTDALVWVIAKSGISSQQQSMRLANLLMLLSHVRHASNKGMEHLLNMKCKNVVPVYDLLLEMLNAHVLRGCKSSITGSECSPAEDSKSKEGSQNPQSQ

Consider `CCN1CCN(C(=O)N[C@@H](C(=O)N[C@@H]2C(=O)N3C(C(=O)O)=C(CSc4nnnn4C)CS[C@H]23)c2ccc(O)cc2)C(=O)C1=O`, for which the molecule was called inactive in test [1], in test [2], in [3], in test [6], in [7] and in test [9]. For the same molecule, the outcome in test [10], in [11] and in test [12] was inactive. The Potency result in test [4], in [5], in test [8] and in test [13] was “inactive” throughout.
For the molecule `Cc1ccc(O)c([N+](=O)[O-])c1`, the result in [1], in test [2], in [3], in [14], in test [11] and in [16] was inactive. In addition, the molecule was classed as inactive in [17]. Moreover, the Potency result in test [4], in test [5], in test [8] and in test [15] was “inactive” in each case. Besides, the Potency in [13] was 24.6 µM (active).
With `CCCCNCC`, the molecule was classed as inactive in [1], in test [2], in [3], in test [14], in test [7] and in [9]. Also, the outcome in [10], in test [11], in [16] and in [17] was inactive. In addition, the Potency entry in test [4], in test [18], in [8], in test [19], in test [15] and in [13] was “inactive” throughout.
With `COC(C)(C)CC(C)=O`, the molecule was classed as inactive in [1], in test [2], in [3], in test [14], in [7] and in test [11]. Besides, the result in [17] was inactive. Moreover, the Potency entry in test [4], in test [5] and in test [18] was “inactive” in each case.
Turning to `O=S(=O)(O)c1ccc(Cl)cc1`, the result in test [1], in test [2], in test [3], in test [6], in test [7] and in test [11] was inactive. Further, the outcome in [12], in [16] and in test [17] was inactive. Also, the Potency entry in test [4], in [5], in test [8], in test [19], in [15] and in [13] was “inactive” in each case.
Regarding `Cc1cccc(N)n1`, the outcome in test [1], in [2], in test [3], in test [6], in test [14] and in [7] was inactive. For the same molecule, the molecule was classed as inactive in test [9], in test [10], in test [11], in test [12], in test [16] and in [17]. Moreover, the Potency result in test [4], in [8], in test [19] and in test [13] was “inactive” each time.
Regarding `O=C(O)CCC(=O)Nc1ccc(S(=O)(=O)Nc2nccs2)cc1`, the outcome in test [1], in test [2], in test [3], in test [14], in test [7] and in test [11] was inactive. The molecule was called inactive in test [12] and in test [16]. The Potency entry in test [4], in test [5], in [19] and in test [13] was “inactive” in each case.
For `Cc1cc2c(cc1CC(=O)c1sccc1S(=O)(=O)Nc1onc(C)c1Cl)OCO2`, the result in test [1], in test [2], in test [3], in test [6], in test [14] and in test [7] was inactive. In addition, the outcome in test [11], in [12] and in [17] was inactive. For the same molecule, the Potency entry in test [4], in test [8] and in [15] was “inactive” each time.
